# Source: PubChem BioAssay
# Hits are enriched below; roughly 7.9% of the tested compounds scored in any of these assays.
# KB-V1 cytotox: KB-V1 MDR subline cytotoxicity; 400,000 compounds, 3.4% hits; KB-V1 MDR cells viability, CellTiter-Glo, 72 h; Potency, µM (doses to about 46.1 µM), most hits filed as cytotoxic; AID 1347076; further: on the % scale 0 is the no-effect control and ±100 the full control effect; nearly all actives have a fitted effect of over 60% in size
#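 Potencies derive from concentration-effect curves fitted to normalized luminescence (CellTiter-Glo) of KB-V1 cells treated for 72 h at 37 degrees C in phenol-red-free DMEM containing 10% FBS.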
# HT1080 IDH1KD tx: HT-1080 IDH1 knockdown cell toxicity (counter line); HT-1080 IDH1 knockdown viability, ATP luminescence, 48 h; Potency, µM (highest dose often 46.1 µM), for the others: at the top dose activity, negative = toxicity, actives largely listed as cytotoxic; 360,000 compounds, 2% hits; AID 686971;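 further: 0% = DMSO wells and -100% = cell-free medium wells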
#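 IDH1KD HT-1080 cells, 750/well, RPMI + 5% FBS; compound pinned after 2 h settling; 48 h, 37 °C; CellTiter-Glo luminescence; % activity normalised to DMSO and no-cell wells; curves fitted, classed by r2 and efficacy.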
# MCF10A rereplic: induces DNA re-replication in MCF 10a normal breast cells; Potency, µM (top dose mostly 46.1 µM), for the others: at the highest dose activity, positive = re-replication, usual class: activators; MCF 10A DNA re-replication, Hoechst nuclear intensity, 48 h; 350,000 compounds, 2.9% hits; AID 624296; further: % of control where 0% means no effect; nearly all actives have a fitted effect of over 50% in size
# KB-3-1 tox: KB-3-1 parental cell cytotoxicity | 400,000 compounds, 1.4% hits | AID 1347075 | KB-3-1 viability, CellTiter-Glo ATP luminescence, 72 h | Potency, µM (doses to about 46.1 µM), actives largely listed as cytotoxic; further: on the % scale 0 is the no-effect control and ±100 the full control effect; nearly all actives have a fitted effect of over 60% in size
#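 Using CellTiter-Glo luminescence, growth of non-resistant KB-3-1 adenocarcinoma cells is assessed 72 h after pin-tool compound addition at 37 °C. Normalized responses across the concentration series yield fitted curves.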
# HT1080-NT tox: kills 2HG-producing HT-1080-NT fibrosarcoma cells; AID 686970; Potency, µM (doses to about 46.1 µM), inactives show at the top dose activity, negative = less viability, most hits filed as cytotoxic; 360,000 compounds, 1.6% hits; HT-1080-NT fibrosarcoma viability, CellTiter-Glo ATP luminescence, 48 h;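 further: NT is the 2HG producing partner of a matched IDH1 knockdown line; 0% = DMSO-treated cells and -100% = media-only wells without cells; nearly all actives have a fitted effect of over 55% in size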
#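 750 cells/well, RPMI + 5% FBS; 2 h settle, compound pin-transfer, 48 h at 37 degrees C. CellTiter-Glo 10 min RT, luminescence. Normalized to DMSO and media-only wells.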
# SW480 rerep: DNA re-replication induction in SW480 cells | Potency, µM (series often up to 46.1 µM), for the others: top-dose re-replication activation, most hits filed as activators | 340,000 compounds, 1.8% hits | SW480 DNA re-replication, Hoechst DNA content imaging, 48 h | AID 624297; further: % of control where 0% means no effect; nearly all actives have a fitted effect of over 55% in size
#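 Hoechst fluorescence of nuclei (405 nm excitation, 500-530 nm emission) measured by plate-scanning imager after 48 hr compound exposure at 37 C; re-replication scored as increased number of nuclei with elevated intensity.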
# * marks the source's active call; other numbers are inactive results; i = inactive; ? = inconclusive; . = no result shown; ! = a repeat was not active. The call rests on the fitted dose curve; in most records, active means well fitted curve in the direction sought with a large enough effect; inconclusive means small, poorly fitted or top-dose-only effect, or another doubt; inactive means no such curve, though single readings can be large; an effect the other way counts as inactive or inconclusive. Potency means the concentration at half of the fitted maximal effect.
SMILES,KB-V1 cytotox,HT1080 IDH1KD tx,MCF10A rereplic,KB-3-1 tox,HT1080-NT tox,SW480 rerep
CCN(CC)C(=O)CSc1nnc(-c2cc3ccccc3cc2O)n1CC,2.91µM*,-19.6%,-0.5%,3.26µM*,-23.2%,-1.3%
O=C1/C(=C/c2cccnc2)CC/C1=C\c1cccnc1,i,-9.3%,?,?,-21.2%,5.0%
Cc1ccc(Cn2ncc(Cl)c(Cl)c2=O)cc1,i,?,?,i,?,?
CCN(CC)CCCN(C(=O)c1ccccc1F)c1nc(-c2ccc(OC)cc2)cs1,?,?,?,i,18.4µM*,?
COc1ccccc1CNC(=O)Nc1nnc(-c2ccncc2)s1,i,.,.,?,.,.
COc1cccc(NC(=O)CN(C)C(=O)c2cccnc2Nc2cccc(C(F)(F)F)c2)c1,?,16.4µM*,20.6µM*,?,?,?
Cc1ccc(Cl)cc1NC(=O)CN1C(=O)c2ccccc2Sc2ncccc21,i,.,.,i,.,.
Cc1ccc(NC(=O)c2ccc(CN3CCc4ccccc4C3)cc2)cc1,4.11µM*,?,?,i,?,-2.3%
Cc1cccc(Cn2c(Cc3ccccc3)nc3ccccc32)c1,20.6µM*!,11.0%,24.3%,i,-0.4%,-0.3%
CCN1CCN(c2ccc(N3CCN(S(=O)(=O)c4cccc([N+](=O)[O-])c4)CC3)nn2)CC1,i,7.1%,.,i,6.4%,.
Clc1ccc(-c2ccc(/C=N/Nc3cc(N4CCOCC4)nc(N4CCOCC4)n3)o2)cc1,?,?,?,?,?,13µM*
Cc1cccc(OC(C)C(=O)N(Cc2cccs2)C2CCS(=O)(=O)C2)c1C (stereo unspecified),5.8µM*,-2.6%,3.6%,i,7.2%,4.6%
CCCCCCCCN=C1NC(=O)CS1,13µM*,4.7%,3.3%,?,4.4%,-11.9%
CCOC(=O)c1c(-c2ccc(OC)cc2)csc1NC(=O)CSc1nnc(C)c(=O)[nH]1,i,-9.4%,?,i,-23.0%,-1.1%
Nc1cc(S(=O)(=O)Nc2ccc(Cl)cc2)ccc1N1CCOCC1,?,-12.4%,?,23.1µM*,?,3.8%
CCc1ccc(NC(=O)CCn2cnc3ccccc3c2=O)cc1,i,.,.,i,.,.
O=C(NNC(=O)c1ccccn1)c1ccc(OC(F)F)cc1,?,20.6µM*,-0.8%,?,?,?
Cc1cccc(N2CCN(C(=O)c3cccc(S(=O)(=O)N4CCCCC4)c3)CC2)c1C,?,?,14.6µM*,?,?,?
CCOc1ccc(S(=O)(=O)NCC(c2ccc3c(c2)OCO3)N2CCN(C)CC2)cc1 (stereo unspecified),i,-16.7%,9.3%,i,-9.9%,6.51µM*
CCCNC(=O)c1ccc2c(c1)ncn2-c1ccccc1OC,i,22.2%,2.9%,i,26.5%,-6.3%
CCS(=O)(=O)N1CC(=O)N(c2cccc(Cl)c2C)C(C)(C(=O)NC2CCCCC2)C1 (stereo unspecified),i,.,.,i,.,.
CCOc1ccc(S(=O)(=O)N2CN(c3cccc(C(C)=O)c3)c3nc4ccccc4nc32)cc1,i,-0.6%,-3.2%,i,0.4%,0.0%
Cc1cccc(-c2nc(SCC(=O)N3CCc4ccccc43)c3c(=O)n(C)c(=O)n(C)c3n2)c1,i,.,.,i,.,.
O=C(NCc1ccc(F)cc1)C(=O)NCC1CCCN1S(=O)(=O)c1ccccc1 (stereo unspecified),?,-15.9%,7.7%,i,-4.5%,-0.8%
CCCOc1ccc(C(=O)Nc2ccc(S(=O)(=O)N3CCN(C)CC3)cc2)cc1,?,-21.1%,?,i,-11.0%,16.5%
SMILES,KB-V1 cytotox,HT1080 IDH1KD tx,MCF10A rereplic,KB-3-1 tox,HT1080-NT tox,SW480 rerep
O=C(O)Cc1ccc(C(=O)c2ccc(Cl)cc2Cl)s1,i,18.5%,1.2%,i,6.0%,-2.2%
C=CCNc1nc(N2CCCC2)nc2ccccc12,i,?,0.9%,?,-29.7%,-3.0%
CCOC(=O)c1c(-c2ccc(OC)cc2)nc2nonc2c1N,13µM*,4.1%,-5.1%,?,-2.7%,-12.3%
COc1ccc(CC(=O)NNC2=Nc3cccc4cccc2c34)cc1OC,i,4.9%,4.1%,i,9.4%,?
CCCCn1c(CNC(=O)C23CC4CC(CC(C4)C2)C3)nnc1SC(C)CC (stereo unspecified),20.6µM*,?,?,?,?,6.5%
COc1ccc(Cn2c(C3CC3)nc3ccc(NC(=O)c4cccnc4)cc3c2=O)cc1,?,10.3µM*,1.3%,5.8µM*,10.3µM*,?
Cc1ccc(-c2nc(-c3ccccn3)no2)cc1Cl,i,?,1.6%,?,?,-5.4%
CCOC(=O)c1c(-c2ccc(C)cc2)csc1NC(=O)CCSc1nnc2ccccn12,16.4µM*,-3.3%,?,i,-4.2%,-2.3%
COC(=O)[C@@]1(Sc2ccc(C)cc2)CC(=O)N(c2ccccc2)[C@@H]1c1ccccc1,16.4µM*,?,.,?,?,.
COc1cc(OC)cc(C2=Cc3ccccc3C(CC(C)=O)N2c2ccc(C#CC3(N)CCCCC3)cc2)c1 (stereo unspecified),?,13µM*,.,?,14.6µM*,.
Cc1ccc(Nc2nc(N/N=C\c3ccc4c(c3)OCO4)nc(N3CCOCC3)n2)cc1,i,25.9µM*,?,i,?,4.0%
CCOc1ccc(/C=N/Nc2cc(N3CCOCC3)ncn2)c(O)c1,i,2.31µM*,.,?,?,.
